Test results: PubChem BioAssay (Tox21)
Results filed as inconclusive are left out. The source made the active and inactive calls. Unless noted, calls come from the whole dose curve; as a rule, active = well fitted curve in the direction sought with a large enough effect in the repeat runs; inconclusive = weak or mixed curves; inactive = no such curve, though single readings can be large; an effect the other way counts as inactive or inconclusive.

Columns and labels:
[1] = qHTS assay to identify aromatase inhibitors - cell viability counter screen (AID 743084);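 note: cells stimulated with testosterone during compound exposure; nearly all actives have a fitted effect of over 55% in size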
[2] = qHTS assay to identify small molecule that activate the aryl hydrocarbon receptor (AhR) signaling pathway - cell viability counter screen (AID 743086);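 note: HepG2 liver cells carrying the AhR DRE luciferase reporter; series mostly up to about 70 µM; nearly all actives have a fitted effect of over 45% in size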
How it was run: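 Cytotoxicity counter screen: CellTiter-Fluor signal (30 min, 37 C) in 4000 HepG2 cells/well carrying the DRE-luciferase reporter, following 24 h compound exposure at 37 C.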

[3] = biological target: Peroxisome proliferator-activated receptor gamma (Homo sapiens) (UniProt P37231); assay: qHTS assay to identify small molecule agonists of the peroxisome proliferator-activated receptor gamma (PPARg) signaling pathway (AID 743094; active = well fitted activation curve with a large enough effect in the signal ratio in the repeat runs, not every such curve was filed as active; the % refers to the signal ratio)
How it was run: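 Reporter activation was scored by fluorescence of cleaved LiveBLAzer B/G substrate (1 h, room temperature) in PPARg-bla HEK293H cells previously treated 17 h at 37C with DMSO-dissolved compounds.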

[4] = biological target: Peroxisome proliferator-activated receptor gamma (Homo sapiens) (UniProt P37231); assay: qHTS assay to identify small molecule antagonists of the peroxisome proliferator-activated receptor gamma (PPARg) signaling pathway (AID 743191; calls by dose curve; note: series mostly up to about 63 µM; nearly all actives have a fitted effect of over 30% in size)
How it was run: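 Beta-lactamase reporter under UAS control in HEK293H PPARg-bla cells; compound treatment 17 h at 37C. Read-out: fluorescence intensity after 1 h room-temperature incubation with LiveBLAzer B/G FRET substrate.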

[5] = qHTS assay to identify small molecule antagonists of the peroxisome proliferator-activated receptor gamma (PPARg) signaling pathway - cell viability counter screen (AID 743194); note: nearly all actives have a fitted effect of over 55% in size
How it was run: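 Viability was measured as CellTiter-Glo luminescence in GeneBLAzer PPARg UAS-bla HEK293H cells. These cells had been exposed 17 h at 37 C to compounds together with rosiglitazone at 50 nM final, with the beta-lactamase readout taken in the same wells.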

[6] = qHTS assay for small molecule agonists of the antioxidant response element (ARE) signaling pathway (AID 743202; active = well fitted activation curve with a large enough effect in the signal ratio in the repeat runs, not every such curve was filed as active; the % refers to the signal ratio)
How it was run: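 Beta-lactamase reporter activity, read as fluorescence intensity, reflects ARE/Nrf2 pathway induction in HepG2 cells after 16 h compound exposure at 37 C; substrate loading was 2 h at room temperature.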

[7] = qHTS assay for small molecule agonists of the antioxidant response element (ARE) signaling pathway - cell viability counter screen (AID 743203; calls by dose curve; note: nearly all actives have a fitted effect of over 55% in size)
How it was run: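 Viability counter screen: stably transfected ARE-bla HepG2 line, 16 hrs compound exposure at 37C/5% CO2, ATP-based CellTiter-Glo luminescence measured in the reporter wells.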

[8] = qHTS assay for small molecule activators of the heat shock response signaling pathway - cell viability counter screen (AID 743209); note: nearly all actives have a fitted effect of over 50% in size
How it was run: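 Viability of HSE-bla HeLa cells is measured with CellTiter-Glo in the wells already used for the reporter read. Compound exposure lasts 5 h at 37 C, and luminescence is read after 30 min at room temperature.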

[9] = qHTS assay for small molecule activators of the heat shock response signaling pathway (AID 743210; active = well fitted activation curve with a large enough effect in the signal ratio in the repeat runs, with a control signal flat, not every such curve was filed as active; the % refers to the signal ratio;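 note: HeLa cells with beta-lactamase reporter driven by heat shock elements; series mostly up to about 63 µM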)
How it was run: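 Fluorescence from a cleaved B/G FRET substrate (2.5 h, room temp) reports HSE-driven beta-lactamase in HeLa cells treated 5 h at 37 C with DMSO-dissolved compounds.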

[10] = qHTS assay to identify small molecule agonists of the peroxisome proliferator-activated receptor delta (PPARd) signaling pathway - cell viability counter screen (AID 743211); note: nearly all actives have a fitted effect of over 55% in size
How it was run: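 Read-out: CellTiter-Glo luminescence, 30 min RT, measured in the same wells as the beta-lactamase reporter. Cells: GeneBLAzer PPAR delta UAS-bla HEK293H, 3000 cells/well, compound exposure 17 h at 37C.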

[11] = biological target: Peroxisome proliferator-activated receptor delta (Homo sapiens) (UniProt Q03181); assay: qHTS assay to identify small molecule agonists of the peroxisome proliferator-activated receptor delta (PPARd) signaling pathway (AID 743212; calls by dose curve)
How it was run: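 Steps: seed PPARd-bla HEK293H cells; incubate 5 h, 37 C, 5% CO2; add compounds in DMSO; incubate, 37 C; add LiveBLAzer B/G FRET substrate; hold 2 h at room temperature; measure fluorescence.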

[12] = qHTS assay to identify small molecule antagonists of the peroxisome proliferator-activated receptor delta (PPARd) signaling pathway - cell viability counter screen (AID 743213); note: nearly all actives have a fitted effect of over 50% in size
How it was run: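 HEK293H PPARd UAS-bla cells, 5 h pre-incubation, compound + L165041 300 nM final, 17 h 37 C; B/G FRET substrate 2 h RT; then CellTiter-Glo 30 min RT, luminescence.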

[13] = biological target: Peroxisome proliferator-activated receptor delta (Homo sapiens) (UniProt Q03181); assay: qHTS assay to identify small molecule antagonists of the peroxisome proliferator-activated receptor delta (PPARd) signaling pathway (AID 743215; active = well fitted inhibition curve with a large enough effect in the signal ratio in the repeat runs, not every such curve was filed as active; the % refers to the signal ratio;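 note: cells stimulated with agonist L165041 at 300 nM final during compound exposure; series mostly up to about 62 µM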)
How it was run: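 Plated HEK293H PPARd-bla cells rested 5 h at 37 C and 5% CO2. Compound, then agonist L165041 at 300 nM final, was added; 17 h at 37 C followed. Substrate loading, 2 h room temperature, fluorescence measured.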

[14] = qHTS assay to identify small molecule antagonists of the farnesoid-X-receptor (FXR) signaling pathway - cell viability counter screen (AID 743221; active = well fitted cell-killing curve with a large enough effect in the repeat runs, not every such curve was filed as active; note: nearly all actives have a fitted effect of over 50% in size)
How it was run: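 HEK 293T FXR-bla cells, 5 h pre-incubation; compound + CDCA 50 uM final, 16 h, 37 C; beta-lactamase FRET read first, then CellTiter-Glo luminescence, 30 min RT.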

[15] = biological target: Vitamin D3 receptor (Homo sapiens) (UniProt P11473); assay: qHTS assay to identify small molecule agonists of the vitamin D receptor (VDR) signaling pathway (AID 743222; calls by dose curve)
How it was run: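 Fluorescence from cleaved LiveBLAzer B/G FRET substrate served as readout. VDR-bla cells had been treated 16 h at 37C with test compounds in DMSO, following a 4 h settling period, and substrate was loaded for 2 h at RT.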

[16] = biological target: Aryl hydrocarbon receptor (Homo sapiens) (UniProt P35869); assay: qHTS assay to identify small molecule that activate the aryl hydrocarbon receptor (AhR) signaling pathway (AID 743085);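 note: HG2L7.5c1 human HepG2 liver cells with stably integrated DRE-driven firefly reporter; series mostly up to about 70 µM; nearly all actives have a fitted effect of over 15% in size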
How it was run: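 Luminescence read-out: ONE-Glo reagent, 30 min at room temperature, in HG2L7.5c1 HepG2 reporter cells treated 24 h at 37C. Viability was measured beforehand by CellTiter-Fluor fluorescence after 30 min at 37C.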

[17] = biological target: Bile acid receptor (Homo sapiens) (UniProt Q96RI1); assay: qHTS assay to identify small molecule antagonists of the farnesoid-X-receptor (FXR) signaling pathway (AID 743217; active = well fitted inhibition curve with a large enough effect in the signal ratio in the repeat runs, not every such curve was filed as active; the % refers to the signal ratio)
How it was run: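 Screen of the Tox21 10K library in quantitative HTS format using FXR-UAS-bla HEK 293T reporter cells. Agonist chenodeoxycholic acid, 50 uM final, added with compounds; 16 h incubation at 37 °C; beta-lactamase FRET fluorescence measured.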

[18] = qHTS assay to identify small molecule agonists of the farnesoid-X-receptor (FXR) signaling pathway - cell viability counter screen (AID 743218); note: nearly all actives have a fitted effect of over 45% in size
How it was run: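 Viability of FXR-bla HEK 293T cells is measured by ATP-based CellTiter-Glo luminescence following 16 h compound treatment at 37 C and a prior 2 h room-temperature beta-lactamase substrate step.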

[19] = biological target: Bile acid receptor (Homo sapiens) (UniProt Q96RI1); assay: qHTS assay to identify small molecule agonists of the farnesoid-X-receptor (FXR) signaling pathway (AID 743220; active = well fitted activation curve with a large enough effect in the signal ratio in the repeat runs, not every such curve was filed as active; the % refers to the signal ratio)
How it was run: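 FXR-UAS-bla HEK 293T cells carrying a UAS-driven beta-lactamase reporter were plated for 5 h at 37C/5% CO2, then exposed to DMSO-dissolved Tox21 10K compounds for 16 h at 37C. A LiveBLAzer B/G FRET substrate was loaded for 2 h at room temperature before fluorescence reading.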

[20] = biological target: Vitamin D3 receptor (Homo sapiens) (UniProt P11473); assay: qHTS assay to identify small molecule antagonists of the vitamin D receptor (VDR) signaling pathway (AID 743223; active = well fitted inhibition curve with a large enough effect in the signal ratio in the repeat runs, not every such curve was filed as active; the % refers to the signal ratio)
How it was run: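 Beta-lactamase reporter read-out: FRET substrate fluorescence after 2 h at room temperature, following 16 h exposure of VDR-bla cells to test compound plus 3 nM (final) 1alpha,25-dihydroxyvitamin D3 agonist at 37C.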

Measured: Potency

Vitamin D3 receptor (Homo sapiens), sequence (P11473 whole entry, looked up): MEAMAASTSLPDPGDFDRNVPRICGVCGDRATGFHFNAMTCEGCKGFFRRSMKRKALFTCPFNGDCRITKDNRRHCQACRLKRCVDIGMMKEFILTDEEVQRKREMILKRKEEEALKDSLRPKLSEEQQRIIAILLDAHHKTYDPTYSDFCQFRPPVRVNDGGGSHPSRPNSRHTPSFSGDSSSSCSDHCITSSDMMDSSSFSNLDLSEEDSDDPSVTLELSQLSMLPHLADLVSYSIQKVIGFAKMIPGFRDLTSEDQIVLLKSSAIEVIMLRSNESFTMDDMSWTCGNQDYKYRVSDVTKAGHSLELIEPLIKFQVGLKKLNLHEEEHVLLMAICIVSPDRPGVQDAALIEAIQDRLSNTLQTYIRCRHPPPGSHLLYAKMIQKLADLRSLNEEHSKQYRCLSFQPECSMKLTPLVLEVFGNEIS
Aryl hydrocarbon receptor (Homo sapiens), sequence (P35869 whole entry, looked up): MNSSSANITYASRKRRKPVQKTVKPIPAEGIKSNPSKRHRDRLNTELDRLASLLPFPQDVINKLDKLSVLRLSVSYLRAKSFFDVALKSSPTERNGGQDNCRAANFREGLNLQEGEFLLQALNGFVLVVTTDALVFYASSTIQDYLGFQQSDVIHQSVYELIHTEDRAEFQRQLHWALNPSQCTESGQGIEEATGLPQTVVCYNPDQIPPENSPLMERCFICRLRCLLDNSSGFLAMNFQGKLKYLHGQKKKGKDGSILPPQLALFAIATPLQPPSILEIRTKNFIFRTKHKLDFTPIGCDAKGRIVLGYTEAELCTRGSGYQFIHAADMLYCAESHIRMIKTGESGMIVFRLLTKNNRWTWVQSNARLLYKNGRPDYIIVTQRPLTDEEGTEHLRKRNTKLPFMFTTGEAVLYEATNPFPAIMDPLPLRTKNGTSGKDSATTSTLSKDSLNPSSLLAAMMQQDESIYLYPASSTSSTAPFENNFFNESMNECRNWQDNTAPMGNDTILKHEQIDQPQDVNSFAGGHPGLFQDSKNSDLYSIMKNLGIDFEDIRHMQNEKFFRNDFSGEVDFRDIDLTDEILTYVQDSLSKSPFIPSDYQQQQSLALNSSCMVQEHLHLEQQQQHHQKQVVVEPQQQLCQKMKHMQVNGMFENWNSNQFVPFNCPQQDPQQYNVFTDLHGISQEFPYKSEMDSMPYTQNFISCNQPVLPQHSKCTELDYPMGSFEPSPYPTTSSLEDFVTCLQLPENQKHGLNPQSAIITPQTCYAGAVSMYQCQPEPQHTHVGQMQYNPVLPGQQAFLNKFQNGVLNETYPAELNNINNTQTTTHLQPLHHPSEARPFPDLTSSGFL
Peroxisome proliferator-activated receptor delta (Homo sapiens), sequence (Q03181 whole entry, looked up): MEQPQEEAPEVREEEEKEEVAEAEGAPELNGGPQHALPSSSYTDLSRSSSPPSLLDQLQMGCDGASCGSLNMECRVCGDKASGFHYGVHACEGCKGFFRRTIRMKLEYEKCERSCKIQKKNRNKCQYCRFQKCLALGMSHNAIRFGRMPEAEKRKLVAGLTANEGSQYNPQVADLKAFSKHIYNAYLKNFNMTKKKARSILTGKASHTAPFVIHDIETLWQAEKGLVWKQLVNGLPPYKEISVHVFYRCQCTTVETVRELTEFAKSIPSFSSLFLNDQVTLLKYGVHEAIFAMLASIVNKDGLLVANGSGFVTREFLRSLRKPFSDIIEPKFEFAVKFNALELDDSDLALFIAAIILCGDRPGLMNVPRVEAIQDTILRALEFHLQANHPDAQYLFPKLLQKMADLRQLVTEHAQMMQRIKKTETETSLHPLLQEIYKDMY
Peroxisome proliferator-activated receptor gamma (Homo sapiens), sequence (P37231 whole entry, looked up): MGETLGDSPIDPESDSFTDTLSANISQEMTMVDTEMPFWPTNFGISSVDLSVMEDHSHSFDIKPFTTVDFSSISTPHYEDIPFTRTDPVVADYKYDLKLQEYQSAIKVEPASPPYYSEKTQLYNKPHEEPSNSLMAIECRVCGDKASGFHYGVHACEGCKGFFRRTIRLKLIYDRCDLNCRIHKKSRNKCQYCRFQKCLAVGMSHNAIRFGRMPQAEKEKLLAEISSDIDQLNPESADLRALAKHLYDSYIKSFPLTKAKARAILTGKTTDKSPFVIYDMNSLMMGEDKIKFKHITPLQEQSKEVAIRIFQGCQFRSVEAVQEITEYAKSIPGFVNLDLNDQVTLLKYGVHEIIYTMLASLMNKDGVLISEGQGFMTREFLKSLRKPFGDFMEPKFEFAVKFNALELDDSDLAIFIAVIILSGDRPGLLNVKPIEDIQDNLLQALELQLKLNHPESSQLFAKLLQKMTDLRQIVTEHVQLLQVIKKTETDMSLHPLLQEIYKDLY
Bile acid receptor (Homo sapiens), sequence (Q96RI1 whole entry, looked up): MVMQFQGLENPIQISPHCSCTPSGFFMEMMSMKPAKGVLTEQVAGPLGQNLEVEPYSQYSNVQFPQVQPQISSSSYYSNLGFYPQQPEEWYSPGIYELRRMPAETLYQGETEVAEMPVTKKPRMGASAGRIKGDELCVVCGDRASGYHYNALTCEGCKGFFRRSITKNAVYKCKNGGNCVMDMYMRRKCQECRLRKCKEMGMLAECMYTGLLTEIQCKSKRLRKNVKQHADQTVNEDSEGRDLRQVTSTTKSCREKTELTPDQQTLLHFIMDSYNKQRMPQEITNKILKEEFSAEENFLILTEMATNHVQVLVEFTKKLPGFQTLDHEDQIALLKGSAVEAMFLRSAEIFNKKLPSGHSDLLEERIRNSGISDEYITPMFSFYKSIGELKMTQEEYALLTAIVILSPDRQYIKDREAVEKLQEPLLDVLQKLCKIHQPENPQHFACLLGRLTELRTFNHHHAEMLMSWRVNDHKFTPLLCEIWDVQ

CCCCCCCOC(C)=O
not listed: [16] | [17] | [18] | [19] | [20]
inactive: all other assays above

CC(C)(C)C(=O)CC(=O)C(C)(C)C
not listed: [2] | [5] | [6] | [8] | [9] | [10] | [11] | [13]
inactive: all other assays above

CC[N+](C)(CC)CC
not listed: [2] | [4] | [11] | [13] | [15] | [18] | [20]
inactive: all other assays above

CCNC(=O)C(C)OC(=O)Nc1ccccc1 (stereo not drawn)
not listed: [11] | [13] | [16]
inactive: all other assays above

CCOC(=O)c1ccc(N(C)C)cc1
not listed: [4] | [6] | [9] | [16] | [17] | [19]
inactive: all other assays above

CCN1CCN(C(=O)N[C@@H](C(=O)N[C@@H]2C(=O)N3C(C(=O)O)=C(CSc4nnnn4C)CS[C@H]23)c2ccc(O)cc2)C(=O)C1=O
inactive: [1] | [3] | [4] | [5] | [7] | [8] | [9] | [10] | [11] | [13] | [18]

CN(C)CCC[C@@]1(c2ccc(F)cc2)OCc2cc(C#N)ccc21
not listed: [3] | [4] | [6] | [16] | [17] | [19] | [20]
inactive: all other assays above

CC(=O)Nc1ccc(S(=O)(=O)Nc2cc(C)on2)cc1
not listed: [2] | [4] | [8] | [13]
inactive: all other assays above

CCCCCCCCCCCBr
not listed: [2] | [4] | [16]
inactive: all other assays above
